Assay [1] is described as follows: CCTE_Shafer_MEA_dev_firing_rate_mean: CCTE's Neural Network Formation Assay for Mean Firing Rate, Shafer Lab (AID 2284031). The gist of the method:
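Extracellular spike frequency, AUC over DIV 5–12 recordings, in rat cortical neuron MEA cultures dosed from plating; loss direction vs DMSO.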

Assay [2] in a line: CCTE_Shafer_MEA_dev_per_burst_spike_percent: CCTE's Neural Network Formation Assay for Percent of Spikes in a Burst, Shafer Lab (AID 2284032).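 Also: fitted as a decrease in burst spike percentage below DMSO baseline.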 A digest of the protocol: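 Value is trapezoidal AUC over recordings on days 5, 7, 9 and 12 of the well-mean fraction of spikes falling in single-electrode bursts; rat cortical cultures exposed continuously from plating, treatment renewed DIV 5 and 9, fitted downward against DMSO.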

Assay [3] can be described thus: CCTE_Shafer_MEA_dev_active_electrodes_number: CCTE's Neural Network Formation Assay for Number of Active Electrodes, Shafer Lab (AID 2284040; active = hit-call score of the fitted dose curve at least 0.9, where 1 is the maximum;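 also: potency for loss of active electrodes versus DMSO so lower counts are hits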). The gist of the method: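 Developing rat cortical networks on MEAs, exposed DIV 0–12. Value is the AUC of active-electrode counts (≥5 spikes/min) from days 5, 7, 9, 12, relative to DMSO.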
The nature of assay [4]: CCTE_Shafer_MEA_dev_burst_rate: CCTE's Neural Network Formation Assay for Burst Rate, Shafer Lab (AID 2284042). The gist of the method:
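Exposure ran continuously over 12 days of network development in rat cortical cultures, with compound refreshed during full media changes on DIV 5 and 9. Single-electrode bursts per recording time, well-mean over active electrodes, trapezoidal AUC across days 5–12, fitted downward relative to DMSO.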

Assay [5] is described as follows: CCTE_Shafer_MEA_dev_per_burst_interspike_interval: CCTE's Neural Network Formation Assay for Burst Interspike Interval, Shafer Lab (AID 2284044). The gist of the method: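 Primary rat cortical neurons on 48-well MEA plates, exposed from day 0 through day 12, treatment renewed at DIV 5 and 9. Within-burst interspike interval recorded days 5, 7, 9, 12, well-averaged, summarised as AUC; negative fit versus DMSO.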

Assay [6] can be described thus: CCTE_Shafer_MEA_dev_burst_duration_mean: CCTE's Neural Network Formation Assay for Mean Burst Duration, Shafer Lab (AID 2284045). The gist of the method:
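Network-formation assay in primary rat cortical neurons; treatment spans twelve days of development. Mean burst duration per well is integrated by trapezoidal AUC and fitted in the loss-of-signal direction against DMSO baseline.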

Assay [7] can be described thus: CCTE_Shafer_MEA_dev_interburst_interval_mean: CCTE's Neural Network Formation Assay for Mean Interburst Interval, Shafer Lab (AID 2284046).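 Also: curve fitted for decrease in interburst interval relative to DMSO.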 A digest of the protocol: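 Primary rat cortical neurons on PEI-coated 48-well MEA plates (laminin added with cells at plating) (16 electrodes/well), exposed from plating day 0 with renewal at DIV 5 and 9. Mean inter-burst interval averaged over bursting electrodes, AUC across days 5, 7, 9, 12; DMSO baseline.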

Assay [8] can be described thus: CCTE_Shafer_MEA_dev_inter_network_spike_interval_mean: CCTE's Neural Network Formation Assay for Mean Inter-network Spike Interval, Shafer Lab (AID 2284047). A digest of the protocol:
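Mean time between consecutive network-spike peaks, recorded extracellularly (adaptive spike detection) on DIV 5, 7, 9 and 12, summarized as trapezoidal AUC. Rat cortical cultures on MEAs dosed continuously days 0–12, re-dosed at feeds; loss-of-signal fit relative to DMSO.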

Assay [9] in a line: CCTE_Shafer_MEA_dev_network_spike_number: CCTE's Neural Network Formation Assay for Number of Network Spikes, Shafer Lab (AID 2284048).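 Also: synchronized bursts across electrodes counted on days 5 7 9 12 and integrated as AUC; fit as a loss of signal meaning fewer network spikes than DMSO.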 The gist of the method: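 Extracellular recordings from 16-electrode wells track network formation in rat cortical cultures under continuous treatment from plating. The endpoint is network spike number, expressed as AUC across DIV 5–12 relative to DMSO vehicle.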

Assay [10] in a line: CCTE_Shafer_MEA_dev_spike_duration_mean: CCTE's Neural Network Formation Assay for Mean Spike Duration, Shafer Lab (AID 2284051).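 Also: mean network spike duration pooled as area under curve over DIV 5 to 12 recordings; potency for a decrease in mean network spike duration versus DMSO.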 A digest of the protocol:
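Spontaneous activity was recorded on days 5, 7, 9 and 12 from rat cortical cultures grown on microelectrode arrays and dosed continuously from day 0, with media and compound renewed after the DIV 5 and 9 recordings. Network-spike duration was collapsed by area under the curve.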

The nature of assay [11]: CCTE_Shafer_MEA_dev_network_spike_duration_std: CCTE's Neural Network Formation Assay for Standard Deviation of Network Spike Duration, Shafer Lab (AID 2284052).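 Also: hits are decreases in network spike duration SD versus DMSO vehicle.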 The gist of the method: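 Network spike duration variability was collapsed across recordings on days 5, 7, 9 and 12 by trapezoidal area-under-curve and fitted downward against DMSO. Cultures were rat cortical neurons on PEI-coated MEA plates, dosed continuously from plating, refed with compound DIV 5/9.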

Assay [12] in a line: CCTE_Shafer_MEA_dev_per_network_spike_spike_number_mean: CCTE's Neural Network Formation Assay for Mean Number of Spikes in a Network Spike, Shafer Lab (AID 2284053). The gist of the method:
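Mean spike count within each network spike, taken in a 0.05 s window at its peak, was recorded on days 5, 7, 9 and 12 and integrated as trapezoidal area under the curve. Rat cortical cultures on MEA plates received continuous compound from day 0, refreshed at medium changes on DIV 5 and 9.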

A short description of assay [13]: CCTE_Shafer_MEA_dev_per_network_spike_spike_percent: CCTE's Neural Network Formation Assay for Percent of Spikes in a Network Spike, Shafer Lab (AID 2284054). A digest of the protocol: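 Developing networks of rat cortical neurons are dosed at day 0 and recorded extracellularly four times up to day 12. The endpoint is the area under the curve of percent spikes in network spikes, fitted in the negative direction relative to DMSO.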

Assay [14] in a line: CCTE_Shafer_MEA_dev_LDH: CCTE's Lactate Dehydrogenase Assay for Cytotoxicity in the Neural Network Formation Assay, Shafer Lab (AID 2284068; active = hit-call score of the fitted dose curve at least 0.9, where 1 is the maximum;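 also: exposure for twelve days from plating with re-dosing on DIV 5 and 9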). The gist of the method: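 Primary rat cortical neurons were cultured on PEI-coated MEA plates and exposed from plating through day 12, with compound renewed at medium changes on DIV 5 and 9. LDH activity was read spectrophotometrically; loss of signal versus DMSO indicates reduced viability.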

Assay [15] is described as follows: UKN5_HCS_SBAD2_neurite_outgrowth: University of Konstanz (UKN) Leist Lab Neurite Outgrowth Assay in human iPSC-derived immature Dorsal Root Ganglia Neurons (UKN5) (AID 2284070). As to conditions: actives raise or lower the signal. The gist of the method: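 Neurite outgrowth is quantified as calcein-AM-labelled neurite area in human iPSC-derived peripheral neurons treated for 24 h, starting 1 h after plating in medium with CHIR99021 (1.5 uM), SU5402 (5 uM) and DAPT (5 uM).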

A short description of assay [16]: CCTE_Shafer_MEA_dev_AB: CCTE's Alamar Blue Assay for Cytotoxicity in the Neural Network Formation Assay, Shafer Lab (AID 2284083; active = hit-call score of the fitted dose curve at least 0.9, where 1 is the maximum;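 also: resazurin reduction fluorescence as viability of cultured neurons; twelve days of exposure from plating with re-dosing on DIV 5 and 9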). A digest of the protocol:
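Resazurin fluorescence, relative to DMSO, gauges viability after twelve days of exposure that began at plating of rat cortical neurons (1.5 x 10^5 cells/well, 48-well MEA); treatment renewed with full medium exchange on DIV 5 and 9.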
A general note: Alamar Blue is a resazurin reagent that responds to reducing activity.

The nature of assay [17]: CCTE_Shafer_MEA_dev_mutual_information_norm: CCTE's Neural Network Formation Assay for Mutual Information Normalization, Shafer Lab (AID 2284091). A digest of the protocol: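 Exposure of primary rat cortical neurons began at plating and ran to DIV 12, with full media and treatment renewal after DIV 5 and 9 recordings. Mutual information AUC (DIV 5–12) was analysed for loss versus DMSO.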

Assay [18] in a line: CCTE_Shafer_MEA_dev_correlation_coefficient_mean: CCTE's Neural Network Formation Assay for Mean Correlation Coefficient, Shafer Lab (AID 2284093).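 Also: well mean pairwise spike train correlation integrated as AUC over recording days 5 to 12; potency fitted for loss of correlation relative to DMSO vehicle wells.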 The gist of the method: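 Primary rat cortical neurons on PEI-coated 48-well MEA plates (16 electrodes/well) were exposed from plating day 0 through DIV12, with compound renewed at DIV5 and 9. Pairwise spike correlations were averaged per well; trapezoidal AUC across DIV5, 7, 9, 12.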

Assay [19] can be described thus: UKN2_HCS_IMR90_neural_migration: University of Konstanz (UKN) Leist Lab Neural Crest Cell Migration Assay in human induced IMR90 Pluripotent Stem Cells (UKN2) (AID 2284204). As to conditions: actives raise or lower the signal. A digest of the protocol:
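Using a 96-well stopper format with PLO/laminin/fibronectin coating, neural crest cells from iPSC migrate in cytokine-supplemented N2-S medium; after 24 h, chemicals are applied for a further 24 h, then cells are imaged after dye staining.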

The nature of assay [20]: IUF_NPC1b_proliferation_BrdU_72hr: Leibniz Research Institute for Environmental Medicine (IUF) 72-hour Neural Progenitor Cell Bromodeoxyuridine (BrdU) Proliferation Assay (NPC1b) (AID 2284207). The gist of the method:
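Neural progenitor spheres of human fetal origin are treated for three days; BrdU added for the last 16 h is quantified by luminescence ELISA, with DMSO as baseline and EGF/FGF omission as positive control.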

The nature of assay [21]: IUF_NPC1a_proliferation_area_72hr: Leibniz Research Institute for Environmental Medicine (IUF) 72-hour Neural Progenitor Cell Proliferation Area Assay (NPC1a) (AID 2284208). A digest of the protocol:
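Single 0.25–0.35 mm human fetal neural progenitor spheres in proliferation medium with EGF and FGF, exposed 72 h from plating without renewal at 37C, pH 7.2-7.6. Sphere area growth measured by automated phase-contrast imaging, relative to DMSO.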

Inconclusive results are not listed. The source made the active and inactive calls. The calls were made as follows, unless noted: active = hit-call score of the fitted dose curve at least 0.9, where 1 is the maximum; inactive = score below 0.9.

With `CC(=O)[O-].CC(=O)[O-].O.O.O.[Pb+2]`, the compound was classed as inactive in assay [1], in [4], in assay [5], in assay [6], in assay [7] and in assay [8]. In addition, the outcome in [11], in [15], in [17], in assay [20] and in assay [21] was inactive. For the same compound, the AC50 in [2] is 23.5 µM (active); in [3] it was 22.3 µM (active); in assay [9], 2.98 µM (active); in assay [10] it was 22.2 µM (active); in assay [12] it was 20.2 µM (active); in assay [13] it was 15 µM (active). For the same compound, the AC50 in [14] was 23.7 µM (active); in assay [16], 24 µM (active); in assay [18], 19.7 µM (active); in assay [19] it was 32.8 µM (active).

Broadly, the AC50 is the concentration giving half of the maximal activity seen.

For the origin of these results see PubChem BioAssay (EPA / NIEHS).
